{"source": "PubChem BioAssay (NCI)", "note": "This is part of a sample that, as a whole, favours compounds with a hit. Of some 83,000 tested, about 20% had one in any assay.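 48-hour exposure, single concentration, 96-well plates; percent growth endpoint where 0 means no net growth. Active: below 10.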 A number with no mark means an inactive call. Active and inactive are the calls of the source."}
{"test_system": "MDA-MB-468 breast", "test": "NCI-60 one-dose screen, 48 h (100 = growth as untreated, 0 = no growth, -100 = all killed)", "conditions": "10 µM unless noted"}
{"smiles": "O=C1c2ccc3c4c(ccc(c24)C(=O)N1CCCNCc1ccccc1)C(=O)N(CCCNCc1ccccc1)C3=O", "growth": "-95.5% (active)"}
{"smiles": "COc1cc(C2C3CC4CCCC[C@H]4N3[C@@]3(C(=O)Nc4cc(Cl)ccc43)C2C(=O)c2nc3ccccc3[nH]2)cc(OC)c1OC", "note": "(some centres undefined)", "growth": "52.8%"}
{"smiles": "c1cncc(-c2csc(-c3c[nH]c4ccccc34)n2)c1", "growth": "99.1%"}
{"smiles": "C=CCn1c(SCC(=O)Nc2cccc(C(=O)/C=C/c3ccc(C)cc3)c2)nc2ccccc2c1=O", "growth": "76.3%"}
{"smiles": "Nc1ccc(-c2cc3c(Nc4ccc(OCc5cccc(F)c5)c(Cl)c4)ncnc3s2)cc1", "growth": "14.2%"}
{"smiles": "CC(C)NS(=O)(=O)c1cccc(-c2ccc3c(=O)n(CCCN)c4c(c3c2)C(=O)c2ccccc2-4)c1", "growth": "111%"}
{"smiles": "Cc1nccc2c3ccc(OCc4cn(-c5ccc(Br)cc5)nn4)cc3n(CC(C)C)c12", "growth": "5.61% (active)"}
{"smiles": "COc1cccc2c1-c1ccccc1C2=O", "growth": "39.3%"}
{"smiles": "C[N+]1(CCCCC[N+]2(C)CCCC2)CCCC1", "growth": "117%"}
{"smiles": "CCN1C(=O)N(CC)C2C1NN=c1s/c(=C\\c3ccc(F)cc3)c(=O)n12", "note": "(centres undefined)", "growth": "11.9%"}
{"smiles": "CCOC(=O)c1c(C)[nH]c2ccc(O)cc12", "growth": "102%"}
{"smiles": "COc1cc(Nc2ncccc2/C=C/C(=O)c2cc(OC)c(OC)c(OC)c2)cc(OC)c1OC", "growth": "-2.82% (active)"}
{"smiles": "COc1ccc(CN2c3ccccc3Sc3ccccc32)cc1O", "growth": "9.33% (active)"}
{"smiles": "CCOc1ccc2c(c1)CC[C@@H]1[C@@H]2CC[C@]2(C)[C@@H](O)[C@@H](O)C[C@@H]12", "growth": "87.5%"}
